Assay results as given in PubChem BioAssay AID540352 (National Center for Advancing Translational Sciences (NCATS), 2011).
“And” between values parts separate entries of the source, which are not always exact repeats. Equal entries are not always repeated. Inconclusive results are not listed. The source made the active and inactive calls. Calls come from the whole dose curve; as a rule, active = well fitted inhibition curve with a large enough effect; inconclusive = small, poorly fitted or top-dose-only effect; inactive = no such curve, though single readings can be large or run the other way.

Experiment: qHTS for Inhibitos of Bacillus subtilis Sfp phosphopantetheinyl transferase (PPTase): Chemistry Optimization Followup in B. Subtilis 168
Settings: B. subtilis 168 growth, BacTiter-Glo luminescence, 5 h; series mostly up to 114 µM
Excerpt: Phosphopantetheinyl transfer is a process essential to cellular viability and maintenance. Cell-permeable and stable compounds acting as PPTase inhibitors are anticipated to be antimicrobial agents in organisms with complimenting genotypes. […] This experiment evaluated a series of test compounds for antimicrobial activity with B. subtilis 168 (genotype: acpS+ and sfp-), a strain that contains a frameshift mutation in the sfp locus and thus requires a functional AcpS gene product for viability. [Mootz HD, 2001] This strain is expected to be sensitized to cell-permeable AcpS inhibitors, and insensitive to Sfp inhibitors. NIH Chemical Genomics Center [NCGC] NIH Molecular Libraries Probe Centers Network [MLPCN] MLPCN Grant: MH083266-01 Assay Submitter (PI): Michael Burkart, University of California, San Diego
Innoculum preparation. Bacillus subtilis 168 is maintained on lysogeny broth (LB) solidified by the addition of 1.5% w/v agar. Single colonies were used to LB medium (2 mL) and shaken overnight at 30 masculineC. In the morning, this culture (100 ul) was used to seed a fresh LB medium (10 mL) and was shaken at 30 masculineC until the culture OD600 reached 0.5. This culture was diluted 1:100 in fresh LB medium to provide the inoculum below. Bacterial susceptibility. LB medium (2 uL) is dispensed into wells of a sterile white 1536-well plate. Test compounds (23 nL) prepared as serial dilutions in DMSO are added to the plate by pintool transfer. Innoculum (2 uL) is added, the plates are covered with a vented Kalypsys assay lid and incubated at 30 masculineC. After 5 h, Bac-Titer Glo (4 uL; Promega Corp, Madison, WI) is added to the plates. They are incubated 10 minutes at room temperature and then the luminescence detected in a ViewLux multimodal plate reader.

Potency, active:
Cc1ccnc(NC(=S)N2CCN(c3cccc(C(F)(F)F)c3)CC2)c1 41.8 µM and 14.8 µM and 16.7 µM
COC(=O)c1ccnc(NC(=S)N2CCN(c3cccc(C(F)(F)F)c3)CC2)c1 41.8 µM
Cc1cc(C)nc(NC(=S)N2CCN(c3ccc(Cl)cc3C(F)(F)F)CC2)c1 9.37 µM
FC(F)(F)c1cccc(N2CCN(C(=S)Nc3cc(C(F)(F)F)ccn3)CC2)c1 13.2 µM
Cc1ccnc(NC(=S)Nc2cccc(C(F)(F)F)c2)c1 16.7 µM
FC(F)(F)c1cccc(N2CCN(C(=S)Nc3ccccn3)CC2)c1 46.9 µM
Cc1ccnc(NC(=S)N2CCc3ccccc3C2)c1 59.1 µM
Cc1cc(C)nc(NC(=S)N2CCN(c3cc(F)cc(F)c3)CC2)c1 37.3 µM
Cc1cc(C)nc(NC(=S)N2CCN(c3ccc(Cl)cc3Cl)CC2)c1 23.5 µM
S=C(Nc1cc(Cl)ccn1)N1CCN(c2cc(Cl)cc(Cl)c2)CC1 13.2 µM
Cc1ccnc(NC(=S)NC2CCN(c3cccc(C(F)(F)F)c3)CC2)c1 46.9 µM
Cc1cc(C)nc(NC(=S)N2CCN(c3ccc(Cl)cc3F)CC2)c1 23.5 µM
Cc1ccnc(NC(=S)N2CCN(c3cccc(N(C)C)c3)CC2)c1 59.1 µM
Cc1ccnc(NC(=S)N2CCN(c3ccc(Cl)cc3Cl)CC2)c1 16.7 µM
Cc1ccnc(NC(=S)N2CCN(c3cc(F)cc(Cl)c3)CC2)c1 5.91 µM
FC(F)(F)c1cccc(N2CCN(C(=S)Nc3ccncc3)CC2)c1 41.8 µM
FC(F)(F)c1cc(N2CCN(C(=S)Nc3cc(Cl)ccn3)CC2)cc(C(F)(F)F)c1 37.3 µM
COc1ccnc(NC(=S)N2CCN(c3ccc(Cl)cc3Cl)CC2)c1 13.2 µM
Cc1cc(C)nc(NC(=S)N2CCN(Cc3cccc4ccccc34)CC2)c1 37.3 µM
Cc1cc(C)nc(NC(=S)N2CCN(c3nsc4ccccc34)CC2)c1 52.7 µM
Cc1cc(C)nc(NC(=S)N2CCN(c3ccc([N+](=O)[O-])cc3Cl)CC2)c1 9.37 µM
COc1ccnc(NC(=S)N2CCN(c3cccc(Cl)c3Cl)CC2)c1 9.37 µM
Cc1ccnc(NC(=S)NC2CN(c3cccc(C(F)(F)F)c3)C2)c1 46.9 µM
Cc1cc(C)nc(NC(=S)N2CCN(c3ccc(Cl)c(Cl)c3Cl)CC2)c1 9.37 µM
FC(F)(F)c1cnc(N2CCN(C(=S)Nc3cc(Cl)ccn3)CC2)c(Cl)c1 14.8 µM
FC(F)(F)c1cccc(N2CCN(C(=S)Nc3ncnc4ccccc34)CC2)c1 6.63 µM
Cc1cc(C)nc(NC(=S)N2CCN(c3ccc(C(F)(F)F)cc3[N+](=O)[O-])CC2)c1 41.8 µM
Cc1ccnc(NC(=S)N2CC3CN(c4cccc(C(F)(F)F)c4)CC3C2)c1 (stereo not given) 11.8 µM
Cc1cc(C)nc(NC(=S)N2CCN(c3cc(Cl)c(Cl)cc3Cl)CC2)c1 21 µM

Potency, inactive:
Cc1ccnc(NC(=S)N2CCN(c3cccc(C(F)(F)F)c3)C2)c1
Cc1cncc(NC(=S)N2CCN(c3cccc(C(F)(F)F)c3)CC2)c1
COc1cccc(NC(=S)N2CCN(c3cc(C(F)(F)F)cc(C(F)(F)F)c3)CC2)n1
COc1cccc(NC(=S)N2CCN(c3ccc(Cl)c(Cl)c3)CC2)n1
COc1cccc(NC(=S)N2CCN(c3cc(Cl)cc(Cl)c3)CC2)n1
COc1ccc(NC(=S)N2CCN(c3cccc(C(F)(F)F)c3)CC2)nc1
Cc1ccnc(NC(=S)N2CCN(c3ccc(N)cc3)CC2)c1
Cc1cc(C)nc(NC(=S)N2CCN(c3ccc4cn(C)nc4c3)CC2)c1
Cc1cc(C)nc(NC(=S)N2CCN(c3ncccc3C#N)CC2)c1
Cc1ccnc(NC(=S)NCCN(C)c2cccc(C(F)(F)F)c2)c1
Cc1cc(C)nc(NC(=S)N2CCN(c3ccc(Cl)nn3)CC2)c1
